Tests used:
Conditions in all cases: concentration: 10 µM; 24 h
[1] = tested on: HCC1569; assay: cell number relative to DMSO (% of DMSO); higher = more cells (less growth inhibition / toxicity)
In short: (§1)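 Six fields per well were imaged at ×10 after the cells were fixed in 3.7% formaldehyde and stained with a rabbit anti-H1.0 antibody, an AlexaFluor 647 secondary and DAPI. The HCC1569 and TDF cells had been plated at 800 per well in 384-well plates (RPMI, 10% FBS) and treated in triplicate with compounds at 10 µM for 24 h at 37 °C. The values are the median of replicates of H1.0 nuclear intensity or cell number, as percent of the plate control. Smoothing for positional effects was applied to HCC1569 data.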

[2] = tested on: TDF; assay: as above
In short: as §1

[3] = tested on: TDF; assay: H1.0 immunofluorescence intensity relative to DMSO (% of DMSO); higher = stronger H1.0 induction, active = 120 or more
In short: as §1

[4] = tested on: HCC1569; assay: H1.0 immunofluorescence intensity relative to DMSO (% of DMSO); higher = stronger H1.0 induction, active = 140 or more
In short: as §1
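Throughout, for H1.0 immunofluorescence intensity relative to DMSO: TDF is a line of transformed human dermal fibroblasts of mesenchymal origin.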
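Throughout, for cell number relative to DMSO: TDF denotes transformed human dermal fibroblasts of mesenchymal origin.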

| Compound | cell number [1] | cell number [2] | H1.0 immunofluorescence intensity [3] | H1.0 immunofluorescence intensity [4] |
| --- | --- | --- | --- | --- |
| CCCCCCCCCCCCCCCCCCC(=O)O [Nonadecanoic acid] | 96.7 | 102 | 101 (inactive) | 98 (inactive) |
| CCC=CCC=CCC=CCC=CC=CC(O)CCCC(=O)O (racemic) | 106 | 94.7 | 103 (inactive) | 99 (inactive) |
| CC(C)C(=O)Nc1ncc(-c2cc(C(F)F)nn2-c2c(Cl)cccc2Cl)s1 | 75.5 | 69.8 | 111 (inactive) | 111 (inactive) |
| CC(C)c1cccc(C(C)C)c1N1C(=O)c2ccc(O)cc2C1=O | 60.4 | 59.5 | 119 (inactive) | 162 (active) |
| CN(C)C(=O)N=NC(=O)N(C)C [N,N,N',N'-Tetramethylazodicarboxamide] | 94.8 | 103 | 91.5 (inactive) | 99.2 (inactive) |
| COC(=O)Nc1nc2ccc(C(=O)c3cccs3)cc2[nH]1 [Nocodazole] | 59.5 | 10.9 | 157 (active) | 136 (inactive) |
| Cn1c2ccccc2c2c3c(c4c5ccccc5n(CCC#N)c4c21)CNC3=O | 94.3 | 30.5 | 90.7 (inactive) | 99.5 (inactive) |
| CCCCCC(O)C=CC=CCCCCCCCC(=O)O (stereo not given) | 96 | 97.2 | 96.4 (inactive) | 101 (inactive) |
| CN=C(NC#N)Nc1ccc(C2=NNC(=O)CC2C)cc1 (stereo not given) [Siguazodan] | 103 | 104 | 95.4 (inactive) | 115 (inactive) |
| CN(C)CCC(c1ccc(Cl)cc1)c1ccccn1 (stereo not given) [Chlorpheniramine] | 100 | 98.1 | 96.2 (inactive) | 105 (inactive) |

From the supplement of paper PMC7156485
